For some of these results: Entries with a potency or affinity are not part of this list.
Experiments:
Design in all cases: scale not given: direction of the effect not stated beside the values
[1] = target: Protein translocase subunit SecA (Escherichia coli (strain K12)) (UniProt P10408); assay: Assay to Identify E. coli SecA ATPase Inhibitors; format: functional; conditions: 30 µM
[2] = target: T1, Ubiquitin-activating enzyme e1, putative (Leishmania donovani (strain BPK282A1)) (UniProt E9BSI1); assay: Leishmania donovani Ubiquitin Activating Enzyme (LdE1); format: functional; conditions: 30 µM
T1 sequence (whole entry): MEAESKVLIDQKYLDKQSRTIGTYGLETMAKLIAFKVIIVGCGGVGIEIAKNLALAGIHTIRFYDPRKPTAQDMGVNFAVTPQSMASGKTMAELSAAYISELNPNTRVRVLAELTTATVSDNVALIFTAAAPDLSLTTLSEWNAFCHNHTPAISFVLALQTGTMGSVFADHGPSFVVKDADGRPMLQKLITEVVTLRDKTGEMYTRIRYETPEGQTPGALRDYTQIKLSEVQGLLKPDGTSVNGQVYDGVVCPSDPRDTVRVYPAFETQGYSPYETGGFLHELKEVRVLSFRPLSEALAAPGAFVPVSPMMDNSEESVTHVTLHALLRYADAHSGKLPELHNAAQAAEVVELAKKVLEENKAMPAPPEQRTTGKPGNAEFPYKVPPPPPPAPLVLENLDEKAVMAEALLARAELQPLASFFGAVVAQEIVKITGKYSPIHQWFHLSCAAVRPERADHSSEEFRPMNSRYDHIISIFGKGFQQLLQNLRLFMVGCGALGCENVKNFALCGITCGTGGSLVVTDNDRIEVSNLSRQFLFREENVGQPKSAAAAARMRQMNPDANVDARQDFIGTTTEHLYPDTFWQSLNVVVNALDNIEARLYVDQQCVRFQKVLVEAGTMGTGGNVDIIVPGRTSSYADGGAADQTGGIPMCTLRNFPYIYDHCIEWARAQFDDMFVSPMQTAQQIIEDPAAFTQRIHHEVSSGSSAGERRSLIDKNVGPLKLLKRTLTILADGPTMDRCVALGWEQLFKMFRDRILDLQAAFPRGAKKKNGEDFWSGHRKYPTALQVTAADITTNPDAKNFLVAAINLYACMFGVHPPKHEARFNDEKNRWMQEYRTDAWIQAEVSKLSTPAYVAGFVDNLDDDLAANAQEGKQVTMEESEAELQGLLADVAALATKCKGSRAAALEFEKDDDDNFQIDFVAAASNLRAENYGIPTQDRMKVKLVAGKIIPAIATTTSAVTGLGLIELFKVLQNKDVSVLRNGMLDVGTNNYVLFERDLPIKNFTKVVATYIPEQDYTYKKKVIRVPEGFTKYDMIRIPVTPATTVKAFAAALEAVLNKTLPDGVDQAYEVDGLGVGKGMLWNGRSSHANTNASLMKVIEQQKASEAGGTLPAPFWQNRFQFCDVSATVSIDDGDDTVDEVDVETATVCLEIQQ

[3] = target: AMP-activated protein kinase, AMPK (Homo sapiens) (UniProt P54646+O43741+P54619+Q9UGJ0+Q9Y478+Q13131+Q9UGI9); assay: AMP-dependent Kinase enzyme assay. An in vitro enzyme assay that detects ADP turnover that is directly proportional to AMPK activity. This uses naive AMPK that is activated during the assay with MK-8722; format: functional; conditions: 30 µM
[4] = target: Sialic acid-binding Ig-like lectin 9 (Homo sapiens) (UniProt Q9Y336); assay: Hs-Siglec9 ALPHAscreen SOP 20170721; conditions: 10 µM
Sequence of Sialic acid-binding Ig-like lectin 9 (Homo sapiens) (Q9Y336 whole entry): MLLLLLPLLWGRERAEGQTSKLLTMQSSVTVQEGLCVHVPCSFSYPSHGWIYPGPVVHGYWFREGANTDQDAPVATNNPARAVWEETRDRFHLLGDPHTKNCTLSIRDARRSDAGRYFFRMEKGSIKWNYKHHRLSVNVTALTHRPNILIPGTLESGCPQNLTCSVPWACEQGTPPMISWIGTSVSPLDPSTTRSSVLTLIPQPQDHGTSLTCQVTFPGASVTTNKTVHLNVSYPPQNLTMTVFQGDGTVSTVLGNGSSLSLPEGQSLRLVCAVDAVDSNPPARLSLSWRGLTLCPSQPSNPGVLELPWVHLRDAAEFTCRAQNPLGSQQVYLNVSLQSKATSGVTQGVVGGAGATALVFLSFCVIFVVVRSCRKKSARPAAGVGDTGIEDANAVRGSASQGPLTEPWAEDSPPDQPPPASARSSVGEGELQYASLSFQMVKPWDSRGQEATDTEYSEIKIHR

Trypanosoma cruzi = assay: Trypanosoma cruzi phosphomannomutase and mannose-1-phosphate guanylyltransferase assay; format: functional; conditions: 10 µM
[5] = target: T2, Arginase-2, mitochondrial (Homo sapiens) (UniProt P78540); assay: in vitro enzyme assay to detect the production of urea directly proportional to the activity of Arginase II; format: functional; conditions: 33.3 µM; also: in the data most compounds retested in dose-response had high values
T2 sequence (whole entry): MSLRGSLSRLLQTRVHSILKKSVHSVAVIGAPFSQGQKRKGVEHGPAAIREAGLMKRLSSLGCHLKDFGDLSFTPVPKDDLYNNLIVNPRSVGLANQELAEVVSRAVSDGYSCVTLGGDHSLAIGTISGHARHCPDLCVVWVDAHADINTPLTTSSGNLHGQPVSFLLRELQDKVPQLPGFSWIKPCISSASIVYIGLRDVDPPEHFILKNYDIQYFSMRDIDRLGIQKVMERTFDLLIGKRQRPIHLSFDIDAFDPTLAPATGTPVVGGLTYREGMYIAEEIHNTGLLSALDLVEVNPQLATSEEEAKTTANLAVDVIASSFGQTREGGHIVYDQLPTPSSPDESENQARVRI

[6] = target: T3, Proteasome subunit beta (Trypanosoma cruzi) (UniProt O96673); assay: Trypanosoma cruzi proteasome chymotrypsin-like activity (TcProtChymo) assay.; also: in the data most compounds retested in dose-response had high values; format: functional; conditions: 9.37 µM
T3 sequence (whole entry): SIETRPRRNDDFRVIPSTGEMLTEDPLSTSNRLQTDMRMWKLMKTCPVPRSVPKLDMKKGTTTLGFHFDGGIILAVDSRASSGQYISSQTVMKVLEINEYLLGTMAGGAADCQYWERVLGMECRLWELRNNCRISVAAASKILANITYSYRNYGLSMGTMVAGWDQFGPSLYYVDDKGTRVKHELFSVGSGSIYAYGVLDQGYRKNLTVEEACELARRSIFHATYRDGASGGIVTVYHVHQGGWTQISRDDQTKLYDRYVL

Homo sapiens = organism: Homo sapiens; assay: To identify inhibition of the IFN signalling (Jak-Stat) pathway via expression of an eGFP reporter gene under the control of an IFN-stimulated response element (ISRE) containing MxA promoter.; format: functional; conditions: 30 µM
[7] = target: T4, Tyrosyl-tRNA synthetase, putative (Trypanosoma cruzi (strain CL Brener)) (UniProt Q4DSP6); assay: Trypanosoma cruzi tyrosyl tRNA synthetase (TcYRS) _High Tyrosine SOP; format: functional; conditions: 30 µM; also: in the data most compounds retested in dose-response had high values
T4 sequence (whole entry): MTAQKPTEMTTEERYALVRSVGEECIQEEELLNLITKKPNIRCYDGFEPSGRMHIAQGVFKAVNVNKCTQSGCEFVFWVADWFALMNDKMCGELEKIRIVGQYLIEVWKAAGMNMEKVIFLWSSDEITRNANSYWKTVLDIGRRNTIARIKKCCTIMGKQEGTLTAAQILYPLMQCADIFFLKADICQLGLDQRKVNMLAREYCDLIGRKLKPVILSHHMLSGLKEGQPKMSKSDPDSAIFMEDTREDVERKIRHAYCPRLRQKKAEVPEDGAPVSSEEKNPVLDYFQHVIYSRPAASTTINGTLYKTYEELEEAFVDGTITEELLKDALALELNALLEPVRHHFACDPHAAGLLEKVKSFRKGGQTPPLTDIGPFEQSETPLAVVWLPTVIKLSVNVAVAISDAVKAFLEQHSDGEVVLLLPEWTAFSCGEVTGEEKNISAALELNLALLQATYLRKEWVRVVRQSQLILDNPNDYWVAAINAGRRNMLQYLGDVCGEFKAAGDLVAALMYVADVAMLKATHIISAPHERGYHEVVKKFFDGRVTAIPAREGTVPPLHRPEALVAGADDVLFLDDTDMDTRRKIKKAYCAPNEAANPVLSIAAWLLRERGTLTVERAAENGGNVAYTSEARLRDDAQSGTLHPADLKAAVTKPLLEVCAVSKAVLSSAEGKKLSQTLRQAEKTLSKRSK

[8] = target: T4, Tyrosyl-tRNA synthetase, putative (Trypanosoma cruzi (strain CL Brener)); assay: Trypanosoma cruzi tyrosyl tRNA synthetase (TcYRS) SOP; format: functional; conditions: 30 µM
[9] = target: Chromo domain-containing protein 1 (Saccharomyces cerevisiae (strain ATCC 204508 / S288c) (Baker's yeast)) (UniProt P32657); assay: ScCHD-1 Enzyme Inhibition Assay; format: functional; conditions: 30 µM; also: in the data most compounds retested in dose-response had high values
Sequence of Chromo domain-containing protein 1 (Saccharomyces cerevisiae (strain ATCC 204508 / S288c) (Baker's yeast)) (P32657 whole entry, the tested form may be a part): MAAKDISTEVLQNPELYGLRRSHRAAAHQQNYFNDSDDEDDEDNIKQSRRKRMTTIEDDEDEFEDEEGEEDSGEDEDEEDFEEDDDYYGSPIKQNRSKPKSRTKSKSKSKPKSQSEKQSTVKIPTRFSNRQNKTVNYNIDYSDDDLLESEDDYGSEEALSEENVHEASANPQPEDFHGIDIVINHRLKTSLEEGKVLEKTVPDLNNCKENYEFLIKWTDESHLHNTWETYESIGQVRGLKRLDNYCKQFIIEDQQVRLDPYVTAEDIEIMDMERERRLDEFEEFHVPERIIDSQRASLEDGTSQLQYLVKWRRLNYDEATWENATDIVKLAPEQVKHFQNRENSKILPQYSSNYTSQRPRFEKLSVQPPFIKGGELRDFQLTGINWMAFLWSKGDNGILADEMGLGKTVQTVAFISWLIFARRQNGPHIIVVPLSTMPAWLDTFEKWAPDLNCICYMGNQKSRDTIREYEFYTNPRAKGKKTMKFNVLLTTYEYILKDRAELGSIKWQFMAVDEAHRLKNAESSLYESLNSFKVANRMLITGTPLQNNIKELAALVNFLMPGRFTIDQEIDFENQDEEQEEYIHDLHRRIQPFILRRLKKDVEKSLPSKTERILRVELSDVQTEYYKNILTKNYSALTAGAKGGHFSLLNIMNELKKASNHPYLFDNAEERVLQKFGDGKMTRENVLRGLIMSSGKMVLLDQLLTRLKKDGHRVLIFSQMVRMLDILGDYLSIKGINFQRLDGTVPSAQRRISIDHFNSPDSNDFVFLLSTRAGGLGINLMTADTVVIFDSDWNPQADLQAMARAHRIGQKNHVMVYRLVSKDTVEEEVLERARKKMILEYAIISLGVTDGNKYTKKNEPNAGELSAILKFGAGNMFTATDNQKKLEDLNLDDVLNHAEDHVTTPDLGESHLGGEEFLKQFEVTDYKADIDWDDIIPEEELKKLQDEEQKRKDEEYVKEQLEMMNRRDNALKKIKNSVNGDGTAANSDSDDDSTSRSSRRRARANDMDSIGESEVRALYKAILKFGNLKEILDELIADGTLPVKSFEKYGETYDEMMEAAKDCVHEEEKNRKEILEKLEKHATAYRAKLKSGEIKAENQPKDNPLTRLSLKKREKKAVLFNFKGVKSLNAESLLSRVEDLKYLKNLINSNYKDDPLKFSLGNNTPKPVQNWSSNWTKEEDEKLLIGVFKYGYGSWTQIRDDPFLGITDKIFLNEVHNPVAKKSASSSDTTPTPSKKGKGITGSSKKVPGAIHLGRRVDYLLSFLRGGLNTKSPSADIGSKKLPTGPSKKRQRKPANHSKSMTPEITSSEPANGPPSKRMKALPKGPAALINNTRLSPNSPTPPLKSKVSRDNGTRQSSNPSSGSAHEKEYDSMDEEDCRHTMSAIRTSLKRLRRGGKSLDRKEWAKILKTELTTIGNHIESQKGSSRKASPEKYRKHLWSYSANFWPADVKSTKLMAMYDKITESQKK

Sequence of Protein translocase subunit SecA (Escherichia coli (strain K12)) (P10408 whole entry): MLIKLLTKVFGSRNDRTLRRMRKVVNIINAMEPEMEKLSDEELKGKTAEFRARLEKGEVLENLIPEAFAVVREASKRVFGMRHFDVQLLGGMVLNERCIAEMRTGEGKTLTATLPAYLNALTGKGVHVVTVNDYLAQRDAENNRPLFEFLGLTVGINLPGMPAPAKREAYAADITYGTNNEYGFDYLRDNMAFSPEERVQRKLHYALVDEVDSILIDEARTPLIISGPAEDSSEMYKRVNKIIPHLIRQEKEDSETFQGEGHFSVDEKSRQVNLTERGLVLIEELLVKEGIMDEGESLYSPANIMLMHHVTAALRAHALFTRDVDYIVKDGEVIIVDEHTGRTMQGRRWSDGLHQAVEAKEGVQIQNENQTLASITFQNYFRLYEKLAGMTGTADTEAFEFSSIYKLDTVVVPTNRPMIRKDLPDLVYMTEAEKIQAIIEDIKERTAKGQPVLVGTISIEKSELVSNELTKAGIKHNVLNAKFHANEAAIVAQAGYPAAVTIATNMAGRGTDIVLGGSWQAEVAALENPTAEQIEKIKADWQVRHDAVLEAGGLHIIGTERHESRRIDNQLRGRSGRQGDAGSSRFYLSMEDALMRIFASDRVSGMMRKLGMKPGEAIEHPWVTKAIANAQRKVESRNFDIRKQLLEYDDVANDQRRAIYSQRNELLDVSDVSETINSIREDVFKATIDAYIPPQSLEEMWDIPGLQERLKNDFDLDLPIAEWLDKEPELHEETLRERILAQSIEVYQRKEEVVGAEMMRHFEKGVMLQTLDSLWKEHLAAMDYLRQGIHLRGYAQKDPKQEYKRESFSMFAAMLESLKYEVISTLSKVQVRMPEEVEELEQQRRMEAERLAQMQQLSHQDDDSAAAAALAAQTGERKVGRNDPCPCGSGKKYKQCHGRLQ

Row | SMILES | Percent Effect [1] [%] | Percent Effect [2] [%] | Percent Effect [3] [%] | Percent Effect [4] [%] | Percent Effect (Trypanosoma cruzi) [%] | Percent Effect [5] [%] | Percent Effect [6] [%] | Percent Effect (Homo sapiens) [%] | Percent Effect [7] [%] | Percent Effect [8] [%] | Percent Effect [9] [%]
1 | Cc1ncc(C)c(N2CCCC(CO)(Cc3cccc(Cl)c3)C2)n1 (stereo unspecified) | -3.59 | 13 | 3.66 | 15.9 | 5.61 | 9.65 | 13.1 | 34 | 7.53 | 13.6 | -6.49
2 | CNc1cc(CNC(=O)c2ccccn2)nc(-c2ccncc2)n1 | -1.08 | 17.6 | 3.35 | -3.17 | 2.37 | 0.696 | 14.7 | 2.78 | 2.15 | 24.7 | -15.3
3 | COCCN1CC[C@@H]2OC[C@H](C(=O)NCc3cccs3)C[C@@H]2C1 | 0.484 | 13.5 | 0.443 | -15.8 | -3.23 | 1.59 | 8.3 | -0.0889 | -2.16 | 5.13 | -5
4 | CC(=O)N1CCN(Cc2nnc(C(C)(C)C)o2)CC1 | 0.446 | 5.41 | -5.16 | -0.469 | -0.772 | 2.86 | 14.3 | 7.35 | 1.59 | 9.76 | -3.99
5 | Cc1nc(C)n(CC2CCCN(CCc3ccncc3)C2)n1 (stereo unspecified) | -3.33 | 16.4 | 0.226 | 18.2 | 2.35 | 1.36 | 15.6 | -0.0927 | 7.53 | 17.5 | -9.61
6 | CCc1nc(CN2CCCC(N(C)Cc3cnn(C)c3)C2)no1 (stereo unspecified) | -1.5 | 8.22 | -0.902 | 3.69 | 2.74 | 5.91 | 9.23 | -2.09 | 1.07 | 2.5 | -3.19
7 | Cc1nc(C)n(CC2CCCN(Cc3nc(C4CC4)no3)C2)n1 (stereo unspecified) | -2.19 | 21.6 | -9.55 | 4.88 | 3.11 | -4.41 | 12.8 | 2.75 | 8.37 | 23.5 | -12.5
8 | COc1cc(CNC2CCc3nc(C(C)C)nn3C2)cc2c1OCO2 (stereo unspecified) | -3.28 | 2.63 | -0.342 | 1.45 | -0.28 | 3.24 | -0.592 | -4.24 | 1.48 | -6.17 | -3.88
9 | NCC(c1ccccc1)N1CCc2sccc2C1 (stereo unspecified) | -1.09 | 7.89 | -9.46 | -3.01 | -3.41 | -5.92 | 17.6 | 5.62 | 8.51 | 18.2 | -3.07
10 | Fc1ccc(CCN2CCC(c3nnc(-c4cccnc4)o3)CC2)cc1 | -1.2 | 1.35 | 6.27 | -6.66 | -0.988 | -5.8 | 18.9 | 19.1 | 3.23 | 9.09 | -14
11 | CS(=O)(=O)N1CCOCC2(CN(Cc3ccsc3)CCO2)C1 (stereo unspecified) | -4.51 | 5.48 | -1.43 | 5.15 | 7.14 | -4.39 | 8.82 | 10.5 | 5.21 | 6.17 | -0.73

From ChEMBL document CHEMBL3988442, “University of Dundee, Small-Polar-MMV Screening Library” (2021)
